Potency data for 40 compounds are collected here from PubChem BioAssay (Tox21).

Records with an inconclusive call do not appear. A call without a number means that no potency is given here. Calls of active or inactive are those of the source. The call rests on the fitted dose curve.
Potency means the concentration at half of the fitted maximal effect.

A short description of this test: qHTS assay for small molecule agonists of the p53 signaling pathway - cell viability (AID 651633). Further: nearly all actives have a fitted effect of over 30% in size. The conditions noted are these: p53RE-bla HCT-116 viability, ATP luminescence, 16 h; series mostly up to 83.3 µM. From the text:
National Center for Advancing Translational Sciences [NCATS]
NIH Chemical Genomics Center [NCGC]
U.S. Environmental Protection Agency [EPA]
National Institutes of Environmental Health Sciences [NIEHS]
National Toxicology Program [NTP]
U.S. Food and Drug Administration [FDA]
p53, a tumor suppressor protein, is activated following cellular insult, including DNA damage and other cellular stresses. The activation of p53 regulates cell fate by inducing DNA repair, cell cycle arrest, apoptosis, or cellular senescence. The activation of p53, therefore, is a good indicator of DNA damage and other cellular stresses. […] The activation of the reporter gene under culture conditions can be detected by fluorescence intensity. This cell line was used to screen the Tox21 compound library in a 1536-well plate format and to identify agonists that activate the p53 signaling pathway.
Tox21 Assay Protocol Summary:
The p53RE-bla cells were dispensed at 4,000 cells/5 ul/well in 1536-well black wall/clear bottom plates using a Multidrop dispenser. After the assay plates were incubated at a 37 C/5% CO2 incubator for 5 hours, 23 nL of compounds dissolved in DMSO, positive controls or DMSO only was transferred to the assay plate by a pin tool. The plates were incubated at 37 C for 16 hours. After 1 uL of LiveBLAzerTM B/G FRET substrate was added using a Flying Reagent Dispenser, the plates were incubated at room temperature for 2 hours, and fluorescence intensity was measured by an Envision plate reader.
For cell viability readout that measures cytotoxicity, 4 ul/well of CellTiter-Glo reagent was added into the assay plates using a Flying Reagent Dispenser. After 30 min incubation at room temperature, the luminescence intensity in the plates was measured using a ViewLux plate reader.
(Quantitative high-throughput screening tests each substance at several concentrations.)
Take `CCCCC#N`: the Potency result is “inactive”.

`C[C@H]1O[C@H](OC2[C@@H](O)[C@@H](O)C(O)[C@H](O)[C@H]2O)[C@@H](N)C[C@@H]1N=C(N)C(=O)O` (stereo not given in full): the Potency entry was “inactive”. The entry for `CC(C)(C)N(NC(=O)c1ccc(Cl)cc1)C(=O)c1ccccc1` is “inactive”; for `CCOP(=O)(SC(C)CC)N1CCSC1=O` (stereo not given) it is “inactive”.

As to `C=CC(=O)OCC`, the Potency result was “inactive”. Consider `Nc1ccccc1C(=O)OCCc1ccccc1`, for which the Potency result is “inactive”.

Consider `CC(C)(C#N)C(C)(C)C#N`, for which the Potency result was “inactive”.

On to `O=C(O)C(F)(F)C(F)(F)C(F)(F)C(F)(F)C(F)(F)C(F)(F)C(F)(F)C(F)(F)F`, for which the Potency is 61.1 µM (active).

Take `Nc1cccc2ccccc12`: the Potency result was “inactive”. As for `O=C(NC(=O)c1cc(F)c(F)cc1Cl)Nc1cc(F)ccc1N1CCC(C(=O)O)CC1`, the entry is “inactive”; as for `OCCSSCCO`, “inactive”.

Regarding `Oc1cccc(Cl)c1`, the Potency result was “inactive”. The entry for `CCCN(CCC)C(=O)Cc1c(-c2ccc(Cl)cc2)nc2ccc(Cl)cn12` is “inactive”; for `O=CC=O` it is “inactive”. For the compound `CN1C(=O)CN=C(c2ccccc2)c2cc([N+](=O)[O-])ccc21`, the Potency entry is “inactive”. As to `CC(C)c1ccc(OP(=O)(Oc2ccc(C(C)C)cc2)Oc2ccc(C(C)C)cc2)cc1`, the Potency entry was “inactive”. For `CCCBr`, the Potency entry is “inactive”.

For `O=C(CCl)CCl`, the Potency entry was “inactive”. In the case of `c1ccc2c(c1)-c1cccc3cccc-2c13`, the Potency entry is “inactive”. Turning to `O=C1c2ccccc2C(=O)N1SC(Cl)(Cl)Cl`, the Potency result was “inactive”.

With `CC(=O)OC(c1ccccc1)C(Cl)(Cl)Cl` (stereo not given), the Potency entry is “inactive”. With `CCCN(CCOc1c(Cl)cc(Cl)cc1Cl)C(=O)n1ccnc1`, the Potency result was “inactive”. With `O=C([O-])c1ccccn1.O=C([O-])c1ccccn1.O=C([O-])c1ccccn1.[Cr+3]`, the Potency entry was “inactive”. Regarding `CCCCCl`, the Potency entry was “inactive”. Turning to `OCC1CO1` (stereo not given), the Potency result is “inactive”. Turning to `COC(=O)C1(O)c2ccccc2-c2ccccc21`, the Potency entry was “inactive”. For the compound `O=C(O)c1cc(I)cc(I)c1I`, the Potency entry was “inactive”. Consider `CC1(C)[C@H](C(=O)O[C@H](C#N)c2cccc(Oc3ccccc3)c2)[C@@H]1C=C(Br)Br`, for which the Potency entry is “inactive”. With `COCc1cnc(C2=NC(C)(C(C)C)C(=O)N2)c(C(=O)O)c1` (stereo not given), the Potency result is “inactive”. For the compound `OCCCl`, the Potency entry is “inactive”. Take `NC(=O)CF`: the Potency entry was “inactive”. Regarding `Cc1cccc(C)c1NC1=NCCCS1`, the Potency entry is “inactive”. With `NC(=S)c1c(Cl)cccc1Cl`, the Potency entry was “inactive”. As for `O=[N+]([O-])O[C@H]1CO[C@H]2[C@@H]1OC[C@H]2O[N+](=O)[O-]`, the Potency result is “inactive”. The entry for `C[C@H](N)[C@H](O)c1ccc(O)c(O)c1` is “inactive”. As for `C=CCOC(=O)C(C)(C)OC(=O)c1cc(-n2c(=O)cc(C(F)(F)F)n(C)c2=O)ccc1Cl`, the entry is “inactive”; as for `ClCc1ccccc1Cl`, “inactive”. As for `C=C(C)C(=O)OCCCCOC(=O)C(=C)C`, the entry is “inactive”. Take `CCC1CCC(=O)O1` (stereo not given): the Potency entry was “inactive”. Regarding `Cc1nc2ccccc2c(=O)n1-c1ccccc1Cl`, the Potency result is “inactive”.
